Test results from PubChem BioAssay (Tox21).
Results filed as inconclusive are left out. Where a call stands in place of a potency, no number is given. Calls of active or inactive are those of the source. Unless noted, calls follow the shape of the dose curve; as a rule, active = well fitted curve in the direction sought with a large enough effect in the repeat runs; inconclusive = weak or mixed curves; inactive = no such curve, though single readings can be large; an effect the other way counts as inactive or inconclusive.

What was measured:
[1] = qHTS RealTime-Glo MT Cell Viability Assay in HEK293 cells - 0 hour (AID 1224880); also: nearly all actives have a fitted effect of over 45% in size; also: potency is read from the fitted curve at half-maximal effect
In short: (§1)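 Cells were seeded together with NanoLuc luciferase and a prosubstrate that viable cells reduce to a luciferase substrate. After a 5 h incubation at 37 C/5% CO2, compounds were added and luminescence was measured repeatedly during 40 h of treatment.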

[2] = A CellTox Green Cytotoxicity Assay to monitor cytotoxicity in HEK293 cells - 32 hour (AID 1224881); also: nearly all actives have a fitted effect of over 40% in size
In short: (§2)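 Nonlytic real-time cytotoxicity: HEK293 + CellTox Green reagent plated, 5 h preincubation, pintool compound addition (23 nL in DMSO), 37 C for 40 h, fluorescence measured at successive time points.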

[3] = A CellTox Green Cytotoxicity Assay to monitor cytotoxicity in HepG2 cells - 0 hour (AID 1224882); also: nearly all actives have a fitted effect of over 35% in size
In short: (§3)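 Read-out is fluorescence of a cyanine dye excluded from live cells that stains DNA of dead HepG2 cells, with signal proportional to cytotoxicity. Plates were read at 0, 8, 16, 24, 32 and 40 h after compound addition.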

[4] = A CellTox Green Cytotoxicity Assay to monitor cytotoxicity in HepG2 cells - 32 hour (AID 1224883); also: nearly all actives have a fitted effect of over 50% in size
In short: as §3

[5] = A CellTox Green Cytotoxicity Assay to monitor cytotoxicity in HEK293 cells - 8 hour (AID 1224884); also: nearly all actives have a fitted effect of over 35% in size
In short: as §2

[6] = qHTS RealTime-Glo MT Cell Viability Assay in HepG2 cells - 16 hour (AID 1224885); also: nearly all actives have a fitted effect of over 50% in size
In short: (§4)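 Cell number in HepG2 cultures estimated from NanoLuc luminescence generated by metabolic reduction of a prosubstrate by living cells. The homogeneous, nonlytic format allowed repeated reads at 0, 8, 16, 24, 32 and 40 h of compound exposure.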

[7] = qHTS RealTime-Glo MT Cell Viability Assay in HEK293 cells - 24 hour (AID 1224886); also: top concentration of the series differs between compounds; nearly all actives have a fitted effect of over 50% in size
In short: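 Homogeneous bioluminescent viability format in HEK293 cells (600 cells/well). Following 5 h at 37 C/5% CO2, 23 nL compound was pintooled; the signal was measured repeatedly during 40 h incubation.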

[8] = qHTS RealTime-Glo MT Cell Viability Assay in HEK293 cells - 8 hour (AID 1224887); also: top concentration of the series differs between compounds; nearly all actives have a fitted effect of over 50% in size
In short: as §1

[9] = A CellTox Green Cytotoxicity Assay to monitor cytotoxicity in HEK293 cells - 16 hour (AID 1224888); also: nearly all actives have a fitted effect of over 35% in size
In short: as §2

[10] = qHTS RealTime-Glo MT Cell Viability Assay in HepG2 cells - 0 hour (AID 1224889); also: nearly all actives have a fitted effect of over 50% in size; also: potency is read from the fitted curve at half-maximal effect
In short: as §4

[11] = A CellTox Green Cytotoxicity Assay to monitor cytotoxicity in HepG2 cells - 8 hour (AID 1224890); also: nearly all actives have a fitted effect of over 45% in size
In short: as §3

[12] = qHTS assay to identify small molecule antagonists of the estrogen receptor alpha (ER-alpha) signaling pathway using the BG1 cell line in the presence of 0.1 nM 17-beta-estradiol - cell viability counter screen (AID 1259241); also: nearly all actives have a fitted effect of over 40% in size; also: potency is read from the fitted curve at half-maximal effect
In short: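 Viability in VM7Luc4E2 cells after 22 hr compound exposure under 0.1 nM 17beta-estradiol stimulation, by CellTiter-Fluor.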

[13] = qHTS assay to identify small molecule antagonists of the androgen receptor (AR) signaling pathway using the MDA cell line in the presence of 0.5 nM R1881 - cell viability counter screen (AID 1259242); also: nearly all actives have a fitted effect of over 45% in size; also: potency is read from the fitted curve at half-maximal effect
In short: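 Counter screen for cytotoxicity run in the same wells as the AR antagonist reporter screen: MDA-kb2 cells were treated 16 hr with test compounds and 0.5 nM R1881, then live-cell protease activity was measured by fluorescence.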

[14] = molecular target: Estrogen receptor (Homo sapiens) (UniProt P03372); experiment: qHTS assay to identify small molecule antagonists of the estrogen receptor alpha (ER-alpha) signaling pathway using the BG1 cell line in the presence of 0.1 nM 17-beta-estradiol (AID 1259244); also: nearly all actives have a fitted effect of over 50% in size; also: potency is read from the fitted curve at half-maximal effect
In short: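 Cells: VM7Luc4E2, endogenous ER-alpha, 4x ERE-luc stable. Pre-culture 5 d, phenol red-free, charcoal-stripped FBS. Plated 24 h, compound + E2 0.1 nM final, 22 h 37C/5% CO2. Readout ONE-Glo luminescence.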

[15] = qHTS assay to identify small molecule HDAC inhibitors (AID 1259364); also: nearly all actives have a fitted effect of over 45% in size; also: potency is read from the fitted curve at half-maximal effect
In short: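 Luminescence from a cell-permeant luminogenic class I/II HDAC substrate reports endogenous deacetylase activity in intact HCT-116 cells treated with compounds for 2 h.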

[16] = qHTS assay to identify small molecule HDAC inhibitors - cell viability counter screen (AID 1259365)
In short: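 Cytotoxicity was gauged in wild-type HCT-116 cells after a brief 2hr treatment with DMSO-dissolved compounds at 37C and 5% CO2, using CellTiter-Glo luminescence developed for 30min at room temperature.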

[17] = qHTS assay to identify small molecule agonists of the sonic hedgehog signaling (Shh) pathway - cell viability counter screen (AID 1259366); also: nearly all actives have a fitted effect of over 50% in size; also: potency is read from the fitted curve at half-maximal effect
In short: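 Stable Gli1-Luc NIH/3T3 clone, 2,000 cells/well. Compound exposure 24hr at 37C. Read-out: CellTiter-Fluor fluorescence.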

[18] = qHTS assay to identify small molecule antagonists of the sonic hedgehog signaling (Shh) pathway - cell viability counter screen (AID 1259367); also: nearly all actives have a fitted effect of over 55% in size; also: potency is read from the fitted curve at half-maximal effect
In short: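 Cells: 3T3 Gli1-Luc, 2,000/well, 4 hr pre-incubation. Compounds in DMSO, then conditioned medium. Incubation 24 hr, 37C, 5% CO2. CellTiter-Fluor at 23 hr, 1 hr, fluorescence.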

[19] = molecular target: Androgen receptor (Homo sapiens) (UniProt P10275); experiment: qHTS assay to identify small molecule antagonists of the androgen receptor (AR) signaling pathway using the MDA cell line in the presence of 0.5 nM R1881 (AID 1259243); also: nearly all actives have a fitted effect of over 50% in size; also: potency is read from the fitted curve at half-maximal effect
In short: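 Luciferase luminescence is the read-out: compounds are tested for suppressing 0.5 nM R1881-driven MMTV reporter activity in MDA-kb2 cells after 16 hr at 37C.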

[20] = qHTS assay to identify small molecule phospholipidosis (PLD) inducers (AID 1259344; active = well fitted curve in the direction sought with a large enough effect; an effect the other way counts as inactive or inconclusive)
In short: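 Phospholipidosis is scored by imaging LipidTOX-stained pits in HepG2 cells exposed to compound for 24 h at 37 C; pit counts and integrated intensities per well and per cell serve as outputs.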

Estrogen receptor (Homo sapiens), sequence (P03372 whole entry, looked up): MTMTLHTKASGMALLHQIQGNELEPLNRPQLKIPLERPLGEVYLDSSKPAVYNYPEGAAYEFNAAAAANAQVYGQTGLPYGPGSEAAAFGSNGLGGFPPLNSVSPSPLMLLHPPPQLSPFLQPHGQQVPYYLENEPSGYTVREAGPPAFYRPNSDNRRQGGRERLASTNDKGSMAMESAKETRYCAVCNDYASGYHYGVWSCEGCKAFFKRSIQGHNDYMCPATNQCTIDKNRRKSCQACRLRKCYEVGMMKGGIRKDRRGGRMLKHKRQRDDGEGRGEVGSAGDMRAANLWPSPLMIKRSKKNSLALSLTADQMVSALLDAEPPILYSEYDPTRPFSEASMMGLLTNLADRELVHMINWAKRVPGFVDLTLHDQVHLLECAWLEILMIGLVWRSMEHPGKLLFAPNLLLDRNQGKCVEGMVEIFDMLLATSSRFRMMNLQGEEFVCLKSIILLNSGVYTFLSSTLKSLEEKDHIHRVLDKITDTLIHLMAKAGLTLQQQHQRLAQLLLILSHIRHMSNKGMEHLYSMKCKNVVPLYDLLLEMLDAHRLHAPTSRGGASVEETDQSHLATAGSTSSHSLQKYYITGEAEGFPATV
Androgen receptor (Homo sapiens), sequence (P10275 whole entry, looked up): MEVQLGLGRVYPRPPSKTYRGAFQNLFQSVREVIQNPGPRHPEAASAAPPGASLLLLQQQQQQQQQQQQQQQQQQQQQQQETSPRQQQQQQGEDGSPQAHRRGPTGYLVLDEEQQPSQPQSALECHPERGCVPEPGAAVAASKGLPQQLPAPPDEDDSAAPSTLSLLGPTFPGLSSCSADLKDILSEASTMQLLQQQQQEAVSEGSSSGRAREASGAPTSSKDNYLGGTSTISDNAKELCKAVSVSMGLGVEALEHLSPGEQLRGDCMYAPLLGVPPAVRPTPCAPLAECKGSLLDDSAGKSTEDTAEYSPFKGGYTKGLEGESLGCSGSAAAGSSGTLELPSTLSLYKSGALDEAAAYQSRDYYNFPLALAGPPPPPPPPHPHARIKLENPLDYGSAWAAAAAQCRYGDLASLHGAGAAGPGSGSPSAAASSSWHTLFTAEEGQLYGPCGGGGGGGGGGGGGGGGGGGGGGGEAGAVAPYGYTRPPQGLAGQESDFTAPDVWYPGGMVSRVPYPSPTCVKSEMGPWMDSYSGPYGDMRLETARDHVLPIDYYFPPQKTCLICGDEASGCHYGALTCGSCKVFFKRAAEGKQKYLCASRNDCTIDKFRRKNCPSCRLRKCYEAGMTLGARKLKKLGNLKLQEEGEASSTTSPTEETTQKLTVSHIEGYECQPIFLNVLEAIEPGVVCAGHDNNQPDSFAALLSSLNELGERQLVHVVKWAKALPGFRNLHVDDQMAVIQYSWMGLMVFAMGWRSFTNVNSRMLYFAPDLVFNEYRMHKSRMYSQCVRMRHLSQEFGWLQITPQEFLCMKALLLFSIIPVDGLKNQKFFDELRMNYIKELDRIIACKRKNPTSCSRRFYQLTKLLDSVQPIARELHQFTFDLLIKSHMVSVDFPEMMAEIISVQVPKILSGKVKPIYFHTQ

| SMILES | Potency [1] | Potency [2] | Potency [3] | Potency [4] | Potency [5] | Potency [6] | Potency [7] | Potency [8] | Potency [9] | Potency [10] | Potency [11] | Potency [12] | Potency [13] | Potency [14] | Potency [15] | Potency [16] | Potency [17] | Potency [18] | Potency [19] | outcome [20] |
| --- | --- | --- | --- | --- | --- | --- | --- | --- | --- | --- | --- | --- | --- | --- | --- | --- | --- | --- | --- | --- |
| CCCCNP(N)(N)=S | inactive | inactive | inactive | inactive | inactive | inactive | inactive | inactive | inactive | inactive | inactive | inactive | inactive | inactive | inactive | inactive | inactive | inactive | – | – |
| C[C@@H]1CC[C@H]2[C@@H](C)C(=O)O[C@@H]3O[C@@]4(C)CC[C@@H]1[C@]32OO4 | inactive | inactive | inactive | inactive | inactive | inactive | inactive | inactive | inactive | inactive | inactive | inactive | inactive | – | inactive | inactive | inactive | inactive | inactive | inactive |
| COC(N)=O | inactive | inactive | inactive | inactive | inactive | inactive | inactive | inactive | inactive | inactive | inactive | inactive | inactive | inactive | inactive | inactive | inactive | inactive | – | – |
| COC(=O)c1cncn1C(C)c1ccccc1 (configuration not stated) | inactive | inactive | inactive | inactive | inactive | inactive | inactive | inactive | inactive | inactive | inactive | inactive | inactive | inactive | inactive | inactive | inactive | inactive | – | inactive |
| C[C@]12CC[C@H]3[C@@H](CCC4=CC(=O)CC[C@@H]43)[C@@H]1CC[C@@H]2OC(=O)CCC1CCCCC1 | inactive | inactive | inactive | inactive | inactive | inactive | inactive | inactive | inactive | inactive | inactive | inactive | inactive | inactive | inactive | inactive | inactive | inactive | inactive | – |
| ClC=C(Cl)Cl | inactive | inactive | inactive | inactive | inactive | inactive | inactive | inactive | inactive | inactive | inactive | inactive | inactive | inactive | – | inactive | inactive | inactive | – | inactive |
| O=S1(=O)OC(c2cc(Br)c(O)c(Br)c2)(c2cc(Br)c(O)c(Br)c2)c2ccccc21 | 10 µM (active) | inactive | inactive | inactive | inactive | inactive | inactive | inactive | inactive | 6.34 µM (active) | inactive | 14.1 µM (active) | 22.3 µM (active) | 17.7 µM (active) | 3.97 µM (active) | – | 14.1 µM (active) | 15.8 µM (active) | 5.6 µM (active) | – |
| Brc1ccccc1 | inactive | inactive | inactive | inactive | inactive | inactive | inactive | inactive | inactive | inactive | inactive | inactive | inactive | inactive | – | inactive | inactive | inactive | inactive | – |
| CC1(C)[C@H](C=C(Cl)Cl)[C@@H]1C(=O)O[C@@H](C#N)c1cccc(Oc2ccccc2)c1 | inactive | inactive | inactive | inactive | inactive | inactive | inactive | inactive | inactive | inactive | inactive | inactive | inactive | inactive | inactive | inactive | inactive | inactive | – | – |
| CC1Sc2c(C(=O)O)c(=O)c3cc(F)c(N4CCNCC4)cc3n21 (configuration not stated) | inactive | inactive | inactive | inactive | inactive | inactive | inactive | inactive | inactive | inactive | inactive | inactive | inactive | inactive | inactive | inactive | inactive | inactive | inactive | – |
| CC(=O)C(C)(C)C | inactive | inactive | inactive | inactive | inactive | inactive | inactive | inactive | inactive | inactive | inactive | inactive | inactive | inactive | inactive | inactive | inactive | inactive | – | – |
| C=CC(=O)OCC(C)C | inactive | inactive | inactive | inactive | inactive | inactive | inactive | inactive | inactive | inactive | inactive | inactive | inactive | inactive | 19.2 µM (active) | inactive | inactive | inactive | – | – |
| CCCCCC[N+](=O)[O-] | inactive | inactive | inactive | inactive | inactive | inactive | inactive | inactive | inactive | inactive | inactive | inactive | inactive | – | inactive | inactive | inactive | inactive | inactive | – |
| O=C(C(Cl)(Cl)Cl)C(Cl)(Cl)Cl | inactive | inactive | inactive | inactive | inactive | inactive | inactive | inactive | inactive | inactive | inactive | inactive | inactive | inactive | inactive | inactive | inactive | inactive | inactive | – |
